Results filed as inconclusive are left out. Active and inactive are the calls of the source. Calls come from the whole dose curve; as a rule, active = well fitted cell-killing curve with a large enough effect; inconclusive = small, poorly fitted or top-dose-only effect, or effect the other way; inactive = flat fitted curve, though single readings scatter.
Assays:
Experiment in all cases: Primary qHTS to identify gynecologic anti-cancer compounds using libraries of approved drugs and bioactive compounds (AID 1345084); note: nearly all actives have a fitted effect of over 55% in size
C33A = conditions: Gynecologic cancer cell panel viability, ATPlite luminescence, 48 h; series mostly up to 57.5 µM
In short: (§1)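 Cytotoxicity screen measuring ATP content by luciferase luminescence. Each compound is applied at five concentrations for 48 h at 37 C with 5% CO2.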

CAOV3 = conditions: Gynecologic cancer cell panel viability, ATPlite luminescence, 48 h; series mostly up to 57.5 µM
In short: as §1

CASKI = conditions: Gynecologic cancer cell panel viability, ATPlite luminescence, 48 h; series mostly up to 57.5 µM
In short: as §1

Es-2 = conditions: Gynecologic cancer cell panel viability, ATPlite luminescence, 48 h; series mostly up to 57.5 µM
In short: as §1

HeLa = conditions: Gynecologic cancer cell panel viability, ATPlite luminescence, 48 h; series mostly up to 57.5 µM
In short: as §1

Hek293T = conditions: Gynecologic cancer cell panel viability, ATPlite luminescence, 48 h, control line for the selectivity index; series mostly up to 57.5 µM
In short: as §1

JEG-3 = conditions: Gynecologic cancer cell panel viability, ATPlite luminescence, 48 h; series mostly up to 57.5 µM
In short: as §1

OV90 = conditions: Gynecologic cancer cell panel viability, ATPlite luminescence, 48 h; series mostly up to 57.5 µM
In short: as §1

PA-1 = conditions: Gynecologic cancer cell panel viability, ATPlite luminescence, 48 h; series mostly up to 57.5 µM
In short: as §1

SKOV3 = conditions: Gynecologic cancer cell panel viability, ATPlite luminescence, 48 h; series mostly up to 57.5 µM
In short: as §1

Tov-21-G = conditions: Gynecologic cancer cell panel viability, ATPlite luminescence, 48 h; series mostly up to 57.5 µM
In short: as §1

Tov112D = conditions: Gynecologic cancer cell panel viability, ATPlite luminescence, 48 h; series mostly up to 57.5 µM
In short: as §1
% is set by controls: 0 for no effect and ±100 for the full control effect.

CC1OC(OC2C(CO)OC(OCC3OC(OC(=O)C45CCC(C)(C)CC4C4=CCC6C7(C)CCC(OC8OC(C(=O)O)C(O)C(OC9OC(CO)C(O)C(O)C9O)C8O)C(C)(C)C7CCC6(C)C4(C)CC5)C(O)C(O)C3O)C(O)C2O)C(O)C(O)C1O (stereo unspecified)
inactive: activity change, negative = cytotoxicity (C33A) 4.48% [at 6.55 µM] | activity change, negative = cytotoxicity (CAOV3) -1.08% [at 6.55 µM] | activity change, negative = cytotoxicity (CASKI) 0.241% [at 6.55 µM] | activity change, negative = cytotoxicity (Es-2) 5.55% [at 6.55 µM] | activity change, negative = cytotoxicity (HeLa) -1.58% [at 6.55 µM] | activity change, negative = cytotoxicity (Hek293T) 6.6% [at 6.55 µM] | activity change, negative = cytotoxicity (JEG-3) 9.3% [at 6.55 µM] | activity change, negative = cytotoxicity (OV90) 0.685% [at 6.55 µM] | activity change, negative = cytotoxicity (PA-1) 14.3% [at 6.55 µM] | activity change, negative = cytotoxicity (SKOV3) 21% [at 6.55 µM] | activity change, negative = cytotoxicity (Tov-21-G) 0.671% [at 6.55 µM] | activity change, negative = cytotoxicity (Tov112D) 0.769% [at 6.55 µM]

C=CC1(C)CC(OC(=O)C(=C)C(O)COC(C)=O)C(C(=C)C(=O)OC)C(O)C1C(=C)CO (stereo unspecified)
inactive: Potency (C33A) | Potency (CAOV3) | Potency (CASKI) | Potency (Es-2) | Potency (HeLa) | Potency (Hek293T) | Potency (JEG-3) | Potency (OV90) | Potency (PA-1) | Potency (SKOV3) | Potency (Tov-21-G) | Potency (Tov112D)

COc1cc(C2OCC3C(c4ccc(OC5OC(CO)C(O)C(O)C5O)c(OC)c4)OCC23)ccc1O (stereo unspecified)
inactive: Potency (C33A) | Potency (CAOV3) | Potency (CASKI) | Potency (Es-2) | Potency (HeLa) | Potency (Hek293T) | Potency (JEG-3) | Potency (OV90) | Potency (PA-1) | Potency (SKOV3) | Potency (Tov-21-G) | Potency (Tov112D)

COc1cccc(-n2nc(C(=O)O)cc2-c2ccc(C3CCCCC3)c(Cl)c2)c1
inactive: Potency (C33A) | Potency (CAOV3) | Potency (CASKI) | Potency (Es-2) | Potency (HeLa) | Potency (Hek293T) | Potency (JEG-3) | Potency (OV90) | Potency (PA-1) | Potency (SKOV3) | Potency (Tov-21-G) | Potency (Tov112D)

CCCCCCc1cccc(NC(=O)[C@H](N)CCP(=O)(O)O)c1
inactive: activity change, negative = cytotoxicity (C33A) 10.1% [at 11.6 µM] | activity change, negative = cytotoxicity (CAOV3) 5.39% [at 11.6 µM] | activity change, negative = cytotoxicity (CASKI) 0.791% [at 11.6 µM] | activity change, negative = cytotoxicity (Es-2) 1.07% [at 11.6 µM] | activity change, negative = cytotoxicity (HeLa) 2.94% [at 11.6 µM] | activity change, negative = cytotoxicity (Hek293T) -0.817% [at 11.6 µM] | activity change, negative = cytotoxicity (JEG-3) 8.47% [at 11.6 µM] | activity change, negative = cytotoxicity (OV90) 3.38% [at 11.6 µM] | activity change, negative = cytotoxicity (PA-1) 2.71% [at 11.6 µM] | activity change, negative = cytotoxicity (SKOV3) -0.133% [at 11.6 µM] | activity change, negative = cytotoxicity (Tov-21-G) -2.84% [at 11.6 µM] | activity change, negative = cytotoxicity (Tov112D) 3.09% [at 11.6 µM]

CC1=C2C(=O)O[C@@H](c3ccoc3)[C@]2(C)CCC1
inactive: Potency (C33A) | Potency (CAOV3) | Potency (CASKI) | Potency (Es-2) | Potency (HeLa) | Potency (Hek293T) | Potency (JEG-3) | Potency (OV90) | Potency (PA-1) | Potency (SKOV3) | Potency (Tov-21-G) | Potency (Tov112D)

C=C1CC[C@H]2[C@@](C)(CCC[C@@]2(C)C(=O)O)[C@@H]1CCC(C)CCO (stereo partly specified)
inactive: Potency (C33A) | Potency (CAOV3) | Potency (CASKI) | Potency (Es-2) | Potency (HeLa) | Potency (Hek293T) | Potency (JEG-3) | Potency (OV90) | Potency (PA-1) | Potency (SKOV3) | Potency (Tov-21-G) | Potency (Tov112D)

CC1C(=O)CC2C3C(O)CC(C(=O)O)C12CC3(C)C (stereo unspecified)
inactive: Potency (C33A) | Potency (CAOV3) | Potency (CASKI) | Potency (Es-2) | Potency (HeLa) | Potency (Hek293T) | Potency (JEG-3) | Potency (OV90) | Potency (PA-1) | Potency (SKOV3) | Potency (Tov-21-G) | Potency (Tov112D)

CC1(C)CC[C@]2(C(=O)O[C@@H]3O[C@H](CO)[C@@H](O)[C@H](O)[C@H]3O)CC[C@]3(C)C(=CCC4[C@@]5(C)C[C@@H](O)[C@H](O)[C@@](C)(CO)C5CC[C@]43C)C2C1 (stereo partly specified)
inactive: Potency (C33A) | Potency (CAOV3) | Potency (CASKI) | Potency (Es-2) | Potency (HeLa) | Potency (Hek293T) | Potency (JEG-3) | Potency (OV90) | Potency (PA-1) | Potency (SKOV3) | Potency (Tov-21-G) | Potency (Tov112D)

CC1=C2C3OC(=O)C(C)C3(O)CCC2(C)CCC1=O (stereo unspecified)
inactive: Potency (C33A) | Potency (CAOV3) | Potency (CASKI) | Potency (Es-2) | Potency (HeLa) | Potency (Hek293T) | Potency (JEG-3) | Potency (OV90) | Potency (PA-1) | Potency (SKOV3) | Potency (Tov-21-G) | Potency (Tov112D)

C/C=C1/[C@H](O[C@@H]2O[C@H](CO)[C@@H](O)[C@H](O)[C@H]2O)OC=C(C(=O)OC)[C@H]1CC(=O)O[C@@H]1O[C@H](CO)[C@@H](O)[C@H](O)[C@H]1O
inactive: Potency (C33A) | Potency (CAOV3) | Potency (CASKI) | Potency (Es-2) | Potency (HeLa) | Potency (Hek293T) | Potency (JEG-3) | Potency (OV90) | Potency (PA-1) | Potency (SKOV3) | Potency (Tov-21-G) | Potency (Tov112D)

C[C@@H]1O[C@@H](O[C@H]2[C@H](O)[C@@H](O)[C@H](OC[C@H]3O[C@@H](OC(=O)[C@]45CCC(C)(C)C[C@H]4C4=CCC6[C@@]7(C)C[C@H](O)[C@H](O[C@@H]8O[C@H](CO)[C@@H](O)[C@H](O)[C@H]8O)[C@@](C)(C(=O)O)C7CC[C@@]6(C)[C@]4(C)CC5)[C@H](O[C@@H]4O[C@H](CO)[C@@H](O)[C@H](O)[C@H]4O)[C@@H](O)[C@@H]3O)O[C@@H]2CO)[C@H](O)[C@H](O)[C@H]1O (stereo partly specified)
inactive: activity change, negative = cytotoxicity (C33A) 4.28% [at 6.55 µM] | activity change, negative = cytotoxicity (CAOV3) 11.2% [at 6.55 µM] | activity change, negative = cytotoxicity (CASKI) 9.67% [at 6.55 µM] | activity change, negative = cytotoxicity (Es-2) 9.17% [at 6.55 µM] | activity change, negative = cytotoxicity (HeLa) 0.162% [at 6.55 µM] | activity change, negative = cytotoxicity (Hek293T) 3.11% [at 6.55 µM] | activity change, negative = cytotoxicity (JEG-3) -3.92% [at 6.55 µM] | activity change, negative = cytotoxicity (OV90) 0.564% [at 6.55 µM] | activity change, negative = cytotoxicity (PA-1) 15.2% [at 6.55 µM] | activity change, negative = cytotoxicity (SKOV3) 8.21% [at 6.55 µM] | activity change, negative = cytotoxicity (Tov-21-G) 6.93% [at 6.55 µM] | activity change, negative = cytotoxicity (Tov112D) 5.3% [at 6.55 µM]

Cn1c(=O)c2nc(/C=C/c3cccc(Cl)c3)n(C)c2n(C)c1=O
inactive: Potency (C33A) | Potency (CAOV3) | Potency (CASKI) | Potency (Es-2) | Potency (HeLa) | Potency (Hek293T) | Potency (JEG-3) | Potency (OV90) | Potency (PA-1) | Potency (SKOV3) | Potency (Tov-21-G) | Potency (Tov112D)
